Sfp inh – blocks B. subtilis Sfp PPTase activity | Potency, µM, actives largely listed as inhibitors | actives 3.5% (n = 310,000) | AID 1490 | Q9F4F7 | Biochemical Sfp PPTase activity, qHTS;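 note: the enzyme is Sfp with the accession as filed and its product quenches rhodamine fluorescence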
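Buffer: 50 mM Hepes-Na pH 7.6, 10 mM MgCl2, 0.01% Nonidet P-40, 0.01% BSA. Enzyme 15 nM, pre-exposed to compound 15 min; substrates then added and fluorescence change tracked over 30 min.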
GRP78 ERSR act – ER stress response induction in glioma; Potency, µM, most hits filed as activators; U87-MG GRP78 promoter luciferase reporter, 16 h; actives 0.02% (n = 420,000); note: series mostly up to about 76 µM; nearly all actives have a fitted effect of over 35% in size
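ERSR induction read as luciferase luminescence (Bright-Glo, 10 min at room temperature) in stably transfected human U87-MG glioma cells exposed to compounds for 16 h, using GRP78 as sensor.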
12-LOX inh – inhibitors of human 12S-lipoxygenase ALOX12. purified 12hLO, xylenol orange hydroperoxide absorbance. Potency, µM (doses to about 108 µM), actives largely listed as inhibitors. actives 1.1% (n = 580,000). AID 1671190
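Hydroperoxide product was detected by ferrous iron/xylenol orange as the 573 to 405 nm absorbance ratio. Arachidonic acid at 40 uM (final) was turned over for 30 min at room temperature by 150 nM human 12hLO, pH 7.0 Hepes buffer, after 15 min compound preincubation.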
VDR inhibitor – inhibitors of human vitamin D receptor; VDR-SRC2-3 peptide fluorescence polarization, 2 h; Potency, µM, hits mostly inhibitors; actives 0.93% (n = 400,000)
Target sequence (P11473 whole entry, looked up): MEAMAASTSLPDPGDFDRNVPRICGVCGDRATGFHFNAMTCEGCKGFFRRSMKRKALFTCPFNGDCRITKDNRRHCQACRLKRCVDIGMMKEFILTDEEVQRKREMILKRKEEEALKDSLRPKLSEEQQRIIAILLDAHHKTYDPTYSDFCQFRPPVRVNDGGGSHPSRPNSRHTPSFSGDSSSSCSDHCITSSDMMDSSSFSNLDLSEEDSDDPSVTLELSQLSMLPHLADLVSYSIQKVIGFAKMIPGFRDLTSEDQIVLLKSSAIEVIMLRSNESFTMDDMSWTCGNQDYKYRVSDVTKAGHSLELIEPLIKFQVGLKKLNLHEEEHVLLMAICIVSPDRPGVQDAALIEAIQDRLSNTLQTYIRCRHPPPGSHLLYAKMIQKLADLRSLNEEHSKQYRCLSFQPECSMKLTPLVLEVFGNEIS
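After 23 nl compound addition and a short centrifugation, plates sat for 2 hours at ambient temperature; polarization of fluorescence then indicated loss of VDR binding to peptide SRC2-3.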
G9a inh – blocks human histone lysine methyltransferase G9a; Q96KQ7; G9a H3K9 monomethylation, AlphaScreen, 2 h; Potency, µM (top dose mostly 102 µM), most hits filed as inhibitors; actives 8.8% (n = 350,000); note: nearly all actives have a fitted effect of over 75% in size
Target sequence (Q96KQ7 913-1193 limits assumed): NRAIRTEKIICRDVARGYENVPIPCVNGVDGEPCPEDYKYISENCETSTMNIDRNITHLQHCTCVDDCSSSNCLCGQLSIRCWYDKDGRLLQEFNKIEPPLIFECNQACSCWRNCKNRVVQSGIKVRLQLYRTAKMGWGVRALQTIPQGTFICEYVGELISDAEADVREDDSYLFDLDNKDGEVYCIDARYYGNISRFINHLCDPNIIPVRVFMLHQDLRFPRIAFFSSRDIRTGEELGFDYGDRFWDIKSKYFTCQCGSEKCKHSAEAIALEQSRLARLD
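G9a (20 nM) was preincubated 15 min with compound, then reacted 2 h at room temperature with 500 nM biotin-H3K9 peptide and 20 µM SAM. Monomethyl-H3K9 detected by AlphaScreen using anti-H3K9me1 antibody.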
Numbers stand for hits; n = inactive; u = inconclusive; x = not tested or not shown; [ ] = dose if it differs, or a comment. The full list was thinned out, with hits kept by preference. Calls come from the whole dose curve; as a rule, active = well fitted curve in the direction sought with a large enough effect; inconclusive = small, poorly fitted or top-dose-only effect, or another doubt; inactive = no such curve, though single readings can be large; an effect the other way counts as inactive or inconclusive.

SMILES	Sfp inh	GRP78 ERSR act	12-LOX inh	VDR inhibitor	G9a inh
C=CCN(CC=C)CCCOc1ccccc1C(=O)OC	n	n	n	n	3.5µM
O=c1cc(CN2CCN(C/C=C/c3ccccc3)CC2)c2cc(O)c(-c3ccccc3)cc2o1	n	n	n	u	n
COc1ncccc1-c1nnn(-c2ccccc2)n1	n	n	n	n	u
CC(NC(=O)c1ccccc1O)C(C)(C)C (stereo unspecified)	x	x	n	x	x
Cc1cnc(C2CC2)n1CCNS(=O)(=O)c1ccccc1Cl	x	x	n	x	x
O=C(/C=C/c1ccccc1)NC(=S)NNC(=O)c1cnccn1	n	u	n	n	32µM
Cc1c(OCc2nn[nH]n2)ccc2c3c(c(=O)oc12)CCCC3	n	n	n	n	70.8µM
CCOC(=O)c1[nH]c(C)c(/C(O)=C2\C(=O)C(=O)N(CCN(C)C)C2c2ccc(C)o2)c1C (stereo unspecified)	n	n	n	n	40µM
Cc1ccc(C(=O)Nc2ccc(CN3CCN(C)CC3)c(C(F)(F)F)c2)cc1C#Cc1cnc2cccnn12	x	x	0.344µM	x	x
Cc1cccc(N2CCN(C(=O)c3ccc(N4CCCC4=O)cc3)CC2C)c1 (stereo unspecified)	n	n	n	n	n[0.501 µM]
Cc1cc(C(=O)Cn2c(Cl)nc3c2c(=O)n(C)c(=O)n3C)c(C)n1C1CC1	x	x	n	x	x
COc1ccc(N2CCN(c3cc(C)c4ccc(O)cc4n3)CC2)cc1	n	n	u	n	u
COc1ccccc1-c1nc(N)n[nH]1	n	n	n	n	x
CC(NC(=O)CC(C)(C(=O)O)c1ccccc1)c1ccc(F)c(F)c1 (stereo unspecified)	x	x	n	x	x
COc1cc2c(cc1OC)-c1cc(NC3CCCC3)nc(=O)n1CC2	n	n	n	n	n
CSc1ccc(C(C)NC(=O)c2ccccc2C)cc1 (stereo unspecified)	x	x	n	x	x
Cc1ccc(CNC(=O)c2ccc(Nc3cc(-c4ccc(F)cc4)ncn3)cc2)o1	x	x	n	x	x
CCOc1ccc2oc(C(=O)NC3CCN(Cc4ccccc4)CC3)c(C)c2c1	n	n	n	n	u
Cc1sc(NC(=O)/C=C/c2cccs2)c(C#N)c1C	x	x	7.94µM	x	x
CSCC[C@@H](C(=O)Nc1cccc(F)c1)N1Cc2ccccc2C1=O	x	n	n	n	17.8µM
CCN(CC)S(=O)(=O)c1ccc(N2CCOCC2)c(NS(=O)(=O)c2ccc(C(C)C)cc2)c1	n	n	n	35.5µM	n
CCOc1cc(/C=C(/C#N)c2nc3ccccc3[nH]2)ccc1OC	x	x	n	x	x
CC(=O)/C(=N/Nc1ccc([N+](=O)[O-])cc1)N1CCCc2ccccc21	n	n	n	n	22.4µM
Cc1ccc(NC(=S)N/N=C2/CCCCc3ccccc32)cc1	n	n	32µM	n	u
Nc1ccccc1N=Nc1ccccc1N	n	n	n	n	14µM
SMILES	Sfp inh	GRP78 ERSR act	12-LOX inh	VDR inhibitor	G9a inh
Cc1cccc(C)c1Nc1nnc(SCC(=O)NCc2cccs2)s1	n	n	n	n	n
CCN(CC)c1ccc(/C=C(/C#N)C(=O)NC(C)C)o1	n	n	n	n	u
CC(=O)Oc1ccccc1C(=O)C=Cc1cccc([N+](=O)[O-])c1	x	n	n	22µM	x
Cc1c(C(=O)OCCOC(C)C)[nH]c2c1C(=O)CC(c1ccco1)C2 (stereo unspecified)	u	n	x	n	45µM
O=C(O)CCc1oc2cc(O)ccc2c(=O)c1-c1nc2ccccc2[nH]1	x	x	n	x	x
CCC1C(=O)N(c2nc(C)cc(C)n2)N=C1C (stereo unspecified)	56µM	n	n	n	20µM
COc1cccc(CN2CCNC(=O)C2CC(=O)N(C)CC2CCOCC2)c1 (stereo unspecified)	n	n	n	n	n
c1ccc2sc(N3CCOCC3)nc2c1	n	n	n	n	n
Cc1ccc(/C=C2\SC(=S)N(c3c(C)n(C)n(-c4ccccc4)c3=O)C2=O)cc1	u	n	u	n	x
C=CCn1c(-c2ccc(Cl)cc2)c[nH]c1=S	n	n	u	n	1.4µM
COC(=O)CSC1=C(C#N)C(c2ccc(Cl)cc2)C(C(=O)OC)C(=O)N1 (stereo unspecified)	n	n	n	n	45µM
COc1cccc(CN2CCNC(=O)C2CC(=O)N(C)C2CCCCC2)c1 (stereo unspecified)	n	n	n	n	50.1µM
Cc1ccc(C(NC(=O)N2CC(C)OC(C)C2)C(Cl)Cl)cc1F (stereo unspecified)	n	n	u	n	79µM
O=C(CBr)c1ccc([N+](=O)[O-])c(CS(=O)(=O)c2ccc(Cl)cc2)c1	56µM	n	u	35µM	7.1µM
CN(C)C(=S)Nc1ccc2c(c1)OCO2	22µM	n	u	n	8.9µM
NCCCC(=O)O	n	n	n	n	2.8µM
CCN(CC(=O)Nc1ccccc1OC)C(=O)c1cc(=O)c2cc(C)ccc2o1	x	x	n	x	x
CCc1nnc(NS(=O)(=O)c2ccc(N/C=C\C(=O)c3ccc(F)cc3)cc2)s1	n	n	n	n	x
CCOC(=O)c1[nH]c2ccc(F)cc2c1NC(=O)CCN1CCOCC1	n	n	n	u	n
CCN(CCCNC(=O)C1CCC(=O)N1Cc1ccc(C)cc1)c1cccc(C)c1 (stereo unspecified)	n	n	n	n	n[0.501 µM]
Cc1cc(N/N=C/c2cccnc2)nc(NCc2ccccc2)n1	x	x	n	x	x
O=C(O)c1ccccc1C(=O)Nc1n[nH]c(=S)s1	10µM	n	u	u	1.4µM
Cc1ccccc1CNC(=O)C(=O)Nc1nccs1	n	n	n	n	13µM
CN(Cc1ccco1)C(=O)c1cn[nH]c1-c1ccc(Cl)cc1	x	x	n	x	x
Cc1cc(C(C#N)c2cccc(Cl)c2)n2ncnc2n1 (stereo unspecified)	n	n	n	n	8.9µM
SMILES	Sfp inh	GRP78 ERSR act	12-LOX inh	VDR inhibitor	G9a inh
COc1cccc(-c2ocnc2C(=O)Nc2ccc(N3CCOCC3)cc2N2CCOCC2)c1	n	n	n	n	35µM
CCc1nc2ccccc2n1CC(O)c1ccc(F)cc1 (stereo unspecified)	x	x	n	x	x
CNC(=O)c1ccc(-c2sc3nc(N4CCOCC4)c4c(c3c2N)CCCC4)o1	n	n	u	n	u
O=c1[nH]c(Nc2ccccc2)nc2nccc(-c3cccs3)c12	x	x	n	x	x
CCC(C)NCCOCCOc1ccc(Cl)cc1Br (stereo unspecified)	50µM	n	u	n	2.2µM
COc1ccc2c(c1)c(C(=O)N/N=C/c1ccc(Cl)cc1)c(C)n2C	n	n	n	n	n
CCOc1ccc2c(c1)/C(=C(\C(Cl)=C(Cl)Cl)[N+](=O)[O-])N2	n	n	u	n	45µM
Nc1cccc2ccc(C(=O)O)nc12	x	x	n	x	x
Fc1ccc(NC(=S)Nc2cccc3ccccc23)cc1F	n	n	u	n	n
NC(=O)CSc1nnc(-c2ccc(S(=O)(=O)N3CCCC3)cc2)n1Cc1ccco1	u	n	n	n	u
O=C(NNC(=O)c1cc2ccccc2oc1=O)c1ccccc1	50µM	n	n	n	32µM
